In PubChem BioAssay (NCATS):
Values joined by “and” are separate entries in the source; they are usually repeats but may differ in a detail not shown here. Identical values can stand only once. Records with an inconclusive call do not appear. Unmarked numbers belong to inactive results. Active and inactive are the calls of the source. Calls follow the shape of the dose curve; as a rule, active = well fitted cell-killing curve with a large enough effect; inconclusive = small, poorly fitted or top-dose-only effect; inactive = flat fitted curve, though single readings scatter.

Test: qHTS of pediatric cancer cell lines to identify multiple opportunities for drug repurposing: Primary screen for TC32 cells (AID 1347089); also: nearly all actives have a fitted effect of over 60% in size
Conditions: TC32 Ewing sarcoma viability, CellTiter-Glo luminescence, 48 h; series mostly up to 45.8 µM; activity change, negative = cytotoxic: at the top concentration
From the text: Drug repurposing or repositioning has been offered as a strategy for drug development in oncology programs. This approach has special potential for childhood cancers and other rare or orphan diseases, where the expected return on new drug development has been a disincentive to pharmaceuticals.
In this project we exploit the poly-pharmacology of drugs to discover new indications via phenotypic screening of a panel of 19 well-characterized cell lines derived from solid tumors seen in children and adolescents. The goal is to identify approved drugs with previously unrecognized anticancer properties that has the potential to reveal new mechanisms and biological processes involved in carcinogenesis or drug resistance. We employed a titration-based paradigm (quantitative high-throughput screening or qHTS), where all compounds were tested at multiple concentrations for their effect on cell viability. Concentration-response curves (CRCs) were derived directly from the primary screen, and both potency and efficacy values were used to identify compounds with robust bioactivity profiles. We screened the NIH Chemical Genomics Center (NCGC) Pharmaceutical Collection (NPC) and Mechanism Interrogation Plate (MIPE) small molecule collections of approved and investigational compounds against these cell lines; and measured metabolically active cells after 48 hours of compound treatment as a proxy for cell viability.
Assay Submitter: Nathalia J. Martinez, National Center for Advancing Translational Sciences, National Institutes of Health, Rockville, MD, USA; email: natalia.martinez@nih.gov
[1] Shen, M et al. Quantitative high-throughput phenotypic screening of pediatric cancer cell lines identifies multiple opportunities for drug repurposing. Oncotarget 2017 Dec 19;9(4):4758-4772. PMID 29435139.
The cells were obtained from University of North Carolina (UNC), Pediatric Preclinical Testing Program (PPT), and Coriell Institute (CI).
qHTS cell viability assay:
Cells were assayed in growth media at a density of 500-1,000 cells/well. Five microliters of cells were dispensed into 1,536-well, white, solid-bottom, TC-treated plates (Greiner Bio One) using a multidrop dispenser and incubated at 37 degrees C, 5% CO2, under a humidified atmosphere for 5 hours. Twenty-three nanoliters of compounds and controls (neutral control DMSO or positive control bortezomib at final concentration of 2.3 uM) were subsequently transferred by Kalypsys pintool. For primary screens, the MIPE collection was tested at 11-point dilutions (final concentrations range from 0.78 nM to 46 µM) and the NPC collection at 8-point dilutions (final concentrations range from 0.59 nM to 46 µM). Compounds tested in follow-up screens were assayed at 11-point dilutions. Cells were incubated for 48 hours, followed by addition of 3 uL of CellTiter-Glo (Promega). After a 15min incubation at room temperature, samples were analyzed for luminescence intensity using a ViewLux High-throughput CCD imager equipped with clear filters.
% is scaled to controls: 0 for no effect and ±100 for the full control effect; potency is read from the fitted curve at half-maximal effect.

SMILES | activity change, negative = cytotoxic | Potency
Cc1cccc(C#Cc2ccccc2)n1 | 0.988% | –
Clc1ccc2c(N3CCN(CCCN4CCN(c5ccnc6cc(Cl)ccc56)CC4)CC3)ccnc2c1 | 11.3% [at 16 µM] | –
O=C1NC(=O)C(c2ccccc2[N+](=O)[O-])=C1Nc1ccc(O)c(Cl)c1 | -0.239% | –
CC(=O)Nc1ccc(O)cc1 | – | inactive
Oc1ccc(OCc2ccccc2)cc1 | 3.06% | –
COc1cc(OC)c(C(=O)CCCN2CCCC2)c(OC)c1 | – | inactive
O=C1c2c(O)cc(O)cc2OC(c2ccc(O)c(O)c2)C1O (stereo not given) | 17.2% | –
COc1c(O)cc2c(c1O)[C@@H]1O[C@H](CO)[C@@H](O)[C@H](O)[C@H]1OC2=O | 6.5% | –
C=CCc1cc(OC)c(O)c(C(=O)NCCO)c1 | – | inactive
C[C@]12CCC(=O)C=C1CC[C@@H]1[C@H]2[C@@H](O)C[C@@]2(C)[C@H]1CC[C@]2(O)C(=O)CO | 13.3% | –
C[C@@H](c1ncncc1F)[C@](O)(Cn1cncn1)c1ccc(F)cc1F | -0.385% | –
COC(=O)C1=C(C)NC(C)=C(C(=O)OC(C)C)C1c1cccc2nonc12 (stereo not given) | – | inactive
S=c1nc[nH]c2nc[nH]c12 | – | 8.36 µM (active) and 20.8 µM (active)
CCOC(=O)C1=C(O)C(=O)N(Cc2ccccc2)C1 | 11.5% | –
CCOC(=O)c1c(C)n(C)c2ccc(O)cc12 | – | inactive
NNc1nncc2ccccc12 | – | inactive
CCCS(=O)c1ccc2nc(NC(=O)OC)[nH]c2c1 (stereo not given) | -7.38% | –
CN(C)CCc1c[nH]c2ccc(Cn3cncn3)cc12 | 14.5% | –
Cc1cccc(C)c1OCC(=O)N[C@@H](Cc1ccccc1)[C@@H](O)C[C@H](Cc1ccccc1)NC(=O)[C@H](C(C)C)N1CCCNC1=O | – | inactive
COc1cc(Nc2c(C#N)cnc3cc(OCCCN4CCN(C)CC4)c(OC)cc23)c(Cl)cc1Cl | – | 23.6 µM (active)

SMILES | activity change, negative = cytotoxic | Potency
CN(C)C(=O)COC(=O)Cc1ccc(OC(=O)c2ccc(N=C(N)N)cc2)cc1 | – | inactive
Nc1ccn([C@@H]2O[C@H](CO)[C@@H](O)C2O)c(=O)n1 (stereo not given in full) | 11.4% | –
O=C1c2ccccc2-c2n[nH]c3cccc1c23 | -12.2% | –
CCCOc1ccc2nc(NC(=O)OC)[nH]c2c1 | – | 187 nM (active) and 131 nM (active)
c1ccc2[nH]c(-c3cscn3)nc2c1 | – | inactive
CC(C)(S)[C@@H](N)C(=O)O | 11.7% | –
O=C(CCc1ccc(O)cc1)c1c(O)cc(O)cc1O | 6.97% | –
O=c1oc2cc(O)ccc2s1 | -7.4% | –
COc1ccc(C2(C#N)CCC(C(=O)O)CC2)cc1OC1CCCC1 (stereo not given) | 12.4% | –
CC1(C)CCC(C)(C)c2cc(NC(=O)c3ccc(C(=O)O)cc3)ccc21 | – | inactive
O=C(NOCC1CC1)c1ccc(F)c(F)c1Nc1ccc(I)cc1Cl | 7.72% | –
CCN(CCO)CCCC(C)Nc1ccnc2cc(Cl)ccc12 (stereo not given) | – | inactive
CC(C)c1ccc2c(c1)c(SC(C)(C)C)c(CC(C)(C)C(=O)O)n2Cc1ccc(Cl)cc1 | 0.153% | –
CCN(CC)CCOc1ccc(Nc2ncc3cc(-c4c(Cl)cccc4Cl)c(=O)n(C)c3n2)cc1 | – | 6.58 µM (active)
Cc1ccc(NC(=O)c2ccc(CN3CCN(C)CC3)cc2)cc1Nc1nccc(-c2cccnc2)n1 | – | inactive
O=Nc1c(-c2c(O)[nH]c3cc(Br)ccc23)[nH]c2ccccc12 | 18.4% | –
O=C(O)c1cn(-c2ccc(F)cc2)c2cc(N3CCNCC3)c(F)cc2c1=O | – | inactive
CCC[C@@H]1C[C@@H](C(=O)N[C@@H]([C@H]2O[C@H](SC)[C@H](O)[C@@H](O)[C@H]2O)[C@@H](C)O)N(C)C1 | – | inactive
Clc1ccc(C(Cn2ccnc2)OCc2ccc(Sc3ccccc3)cc2)c(Cl)c1 (stereo not given) | – | inactive
CC(=O)N1CCN(c2ccc(OC[C@H]3CO[C@](Cn4ccnc4)(c4ccc(Cl)cc4Cl)O3)cc2)CC1 | -9.39% | –
